Out of some 16,000 compounds screened, about 5,800 (36%) were called active. About 23% were inconclusive and are not listed. The list shows a part of the results. Unmarked numbers belong to inactive results. The call rests on the fitted dose curve; in most records, active means well fitted curve in the direction sought with a large enough effect; inconclusive means small, poorly fitted or top-dose-only effect, or effect the other way; inactive means no such curve, though single readings can be large or run the other way.
target: Cytochrome P450 2C19 (Homo sapiens) (UniProt P33261); assay: Cytochrome panel assay with activity outcomes; settings: recombinant CYP, pro-luciferin dealkylation, luminescence, p450-cyp2c19; series mostly up to 57.1 µM
Sequence (P33261 whole entry, looked up): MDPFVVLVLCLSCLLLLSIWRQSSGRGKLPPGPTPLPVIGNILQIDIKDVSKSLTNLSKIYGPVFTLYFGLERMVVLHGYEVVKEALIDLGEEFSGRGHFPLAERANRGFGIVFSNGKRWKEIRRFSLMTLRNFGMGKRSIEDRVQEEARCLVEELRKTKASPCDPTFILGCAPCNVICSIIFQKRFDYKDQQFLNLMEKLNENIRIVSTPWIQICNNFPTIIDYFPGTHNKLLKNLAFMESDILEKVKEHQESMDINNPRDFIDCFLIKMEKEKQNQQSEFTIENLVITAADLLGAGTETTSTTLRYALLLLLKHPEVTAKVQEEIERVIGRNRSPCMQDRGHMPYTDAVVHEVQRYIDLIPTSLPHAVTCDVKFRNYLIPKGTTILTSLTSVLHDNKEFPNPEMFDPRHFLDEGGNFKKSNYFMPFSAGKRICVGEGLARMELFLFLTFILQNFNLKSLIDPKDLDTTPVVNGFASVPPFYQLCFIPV
On the % scale 0 is the no-effect control and ±100 the full control effect.

Structure (SMILES) | activity, negative = inhibition | AC50
CCC1C(=O)N=C(SCC(=O)Nc2ccc(C(=O)OC)cc2)NC1=O (stereo not drawn) | – | 22.4 µM (active)
Cc1c(C2CCN(CCc3ccccc3)CC2)noc1-c1ccc(Cl)cc1 | – | inactive
CC(C)(C)NC[C@H](O)COc1cccc2[nH]c(=O)[nH]c12 | – | inactive
O=C(c1ccc2c(=O)n(CC3CCCO3)c(=S)[nH]c2c1)N1CCN(c2ccccc2)CC1 (stereo not drawn) | – | 11.2 µM (active)
O=C(c1cc(C(F)(F)F)cc(C(F)(F)F)c1)N1CCC2(CC1)CN(c1ccccn1)C2 | – | inactive
C[C@H]1NC(=O)NC1=O | – | inactive
COCCCNC(=O)C1C2C=CC3(CN(Cc4ccc(C)cc4)C(=O)C13)O2 (stereo not drawn) | – | inactive
Cc1cn([C@H]2C[C@H](O)[C@@H](COC(N)=O)O2)c(=O)[nH]c1=O | 35.3% [at 11.4 µM] | –
CC(C)NC[C@@H](O)COc1ccc(COCCOC(C)C)cc1 | – | inactive
CC(C)[C@H](CO)Nc1nc(Nc2cc(N)cc(Cl)c2)c2ncn(C(C)C)c2n1 | – | inactive
COc1cccc(Cn2c(=O)c(-c3cn(C)c4ccccc34)nc3cnc(OC)nc32)c1 | – | inactive
NC1(C(=O)O)C[C@H](C(=O)O)[C@H](C(=O)O)C1 (stereo partly drawn) | – | 0.398 µM (active)
CC(C)CO/N=C1/[C@H]2O[C@@H]2[C@@H](O)[C@H]2[C@H]1CCn1c(=O)n(-c3ccccc3)c(=O)n12 | 15.7% [at 11.4 µM] | –
C[C@@]1(CCOCc2ccccc2)NC(=O)NC1=O | 0.432% [at 11.4 µM] | –
Cc1cc(C)cc(NC(=O)CCc2nc3ccccc3[nH]2)c1 | – | 1.58 µM (active)
O=c1[nH]c(=O)n([C@@H]2C[C@H](O)[C@H](CO)O2)cc1C(F)(F)F | – | inactive
CCc1cc2c(nc1CC)CCN(CC/C(C)=N/OCC[C@@H]1C=C[C@H](OC(C)=O)[C@H](COC(C)=O)O1)C2 | 7.29% [at 11.4 µM] | –
COc1ccc2[nH]cc(CCNc3nc(-c4ccoc4)nc4ccccc34)c2c1 | – | 1.58 µM (active)
CO[C@]1(NC(=O)CSCC#N)C(=O)N2C(C(=O)O)=C(CSc3nnnn3C)CS[C@H]21 | – | inactive
COc1cc(C)ccc1OCCCOc1ccccc1Cl | – | 1.12 µM (active)
O=C(O)c1ccccc1C1c2ccccc2Oc2ccccc21 | 9.43% [at 11.4 µM] | –

Structure (SMILES) | activity, negative = inhibition | AC50
CC/C=C\CC[C@H](OC(=O)c1ccc(Br)cc1)C1=CCCCC1=O | – | 2 µM (active)
C[N+](C)(C)/N=C\c1ccc(O)c(O)c1 | 12.7% [at 11.4 µM] | –
CC(=C/c1ccccc1)/C=N/n1cnnc1 | – | 0.355 µM (active)
O=C(Nc1ccc2c(c1)OCCO2)c1cc2sccc2n1Cc1ccccc1 | – | 3.16 µM (active)
COc1ccc(-n2c(=S)[nH]c3cc(C(=O)NCCCN4CCCC4=O)ccc3c2=O)cc1 | – | 39.8 µM (active)
O=c1cnc2cnc(N3CCOCC3)nc2n1CCc1ccccc1 | – | 0.1 µM (active)
O=C1CC(c2ccccc2)Cc2nc(N3CCc4ccccc4C3)ncc21 (stereo not drawn) | – | 3.98 µM (active)
COC(=O)[C@@H]1CC[C@H](C)[C@@H](c2ccc(C)cc2)N1C(=O)c1ccc(/C=N\OC[C@@H]2O[C@H](c3ccccc3)C=C[C@@H]2Oc2ccc(OC)cc2)cc1 | – | 0.0501 µM (active)
CCOc1ccc(NC(=S)N(Cc2ccc(N(C)C)cc2)Cc2ccco2)cc1 | – | 1.58 µM (active)
COc1ccc(-c2ccc(N)[n+](CCCC(=O)O)n2)cc1 | – | inactive
C[C@H](C(=O)O)c1cccc(Oc2ccccc2)c1 | – | inactive
Cc1ccc2cc3cc(C(=O)N4CCCCC4C)oc3nc2c1 (stereo not drawn) | – | 14.1 µM (active)
O=c1c2c(-c3ccc(Cl)cc3)csc2nc2n1CCC2 | – | 8.91 µM (active)
C=CCc1ccccc1OC[C@H](O)CNC(C)C | – | inactive
CCCCN(C(=O)Nc1ccc(OCC)cc1)C1CCN(C(C)=O)CC1 | – | inactive
COc1ccc(/C=C(\C#N)C(=O)NCC2CCCO2)cc1OC (stereo not drawn) | – | inactive
O=C(c1cnc(N2CCN(c3ncccn3)CC2)c2ccccc12)N1CCN(c2ncccn2)CC1 | – | 10 µM (active)
CCC(C(=O)c1ccccc1)N(C(=O)c1ccccc1Cl)N1C(=O)C2C3C=CC(C3)C2C1=O (stereo not drawn) | – | 3.55 µM (active)
COc1ccc(-n2c(=O)c(-c3ccc(Cl)cc3)nc3cnc(N4CCNCC4)nc32)cc1 | – | inactive
O=C(Cc1ccccc1)NCCSCc1ccc(Cl)cc1 | – | 2.24 µM (active)
Cc1cccc(CN2CCN(CC(=O)O)C2=O)c1 | – | inactive

Structure (SMILES) | activity, negative = inhibition | AC50
Cc1cccc(CNc2ncnc3ccc(-c4ccoc4)cc23)c1 | – | 7.94 µM (active)
CCOc1ccc(C(F)(F)F)cc1NC(C)=O | – | 28.2 µM (active)
CCOC(=O)C1=C(C)N=C2SC(C(=O)OC)=CC(=O)N2C1c1ccc(F)cc1 (stereo not drawn) | – | 1.26 µM (active)
O=[N+]([O-])c1ccc2c(c1)S(=O)c1ccccc1-2 (stereo not drawn) | 14.6% [at 11.4 µM] | –
Cn1c(=O)n(C)c2cc(/C=N/n3cnnc3)ccc21 | – | 17.8 µM (active)
CC1=C(C(=O)NCCN2CCN(C)CC2)C2(CCC(C)CC2)OC1=O (stereo not drawn) | – | inactive
CC(C)Cn1cnc2c(SCc3ccc(Cl)cc3Cl)nc(N)nc21 | – | 2 µM (active)
O=C(CSc1nc2ccccc2o1)NC(=O)NCc1ccccc1 | – | 3.55 µM (active)
Cc1ccc(C(=O)NC(=S)Nc2ccc(S(=O)(=O)N3CCN(C)CC3)cc2)cc1 | – | 15.8 µM (active)
O=C(O)CSc1cc(C(F)(F)F)nc(-c2ccccn2)n1 | – | inactive
O=C(O)CN(CCOCCOCCN(CC(=O)O)CC(=O)O)CC(=O)O | – | inactive
Cc1ccc(NCC(=O)N/N=C/c2ccc(OC(=O)c3ccco3)cc2)cc1 | – | 2.51 µM (active)
O=C(Nc1cccc(C(=O)Nc2ccc(S(=O)(=O)O)c3cc(S(=O)(=O)O)cc(S(=O)(=O)O)c23)c1)Nc1cccc(C(=O)Nc2ccc(S(=O)(=O)O)c3cc(S(=O)(=O)O)cc(S(=O)(=O)O)c23)c1 | – | inactive
Cc1ccc(S(=O)(=O)N2CCC(C(=O)NCCCOC(C)C)CC2)cc1 | – | inactive
O=C(Nc1cccc(F)c1)N1CC2(CCN(C(=O)c3cc(C(F)(F)F)cc(C(F)(F)F)c3)CC2)C1 | – | inactive
CSc1nc2ccccc2cc1/C=C(\C#N)c1ccc(Cl)cc1Cl | – | 22.4 µM (active)
CCc1cccc2c3c([nH]c12)[C@@](CC)(CC(=O)O)OCC3 | – | inactive
Cc1ccc(-c2nn(-c3ccccc3)cc2/C=N/NS(=O)(=O)c2ccccc2)cc1 | – | 8.91 µM (active)
C[C@@H]1[C@H]2CC[C@@H]3[C@@H]4CC=C5C[C@@H](N(C)C)CC[C@]5(C)[C@@H]4CC[C@@]32CN1C | – | inactive
COc1ccc2c(CC(=O)NCC3CCC(C(=O)O)CC3)cc(=O)oc2c1 (stereo not drawn) | – | inactive
Cc1noc(C)c1-c1nccc(Nc2ccc(F)cc2)n1 | – | 3.98 µM (active)
